Counter-ions that a name gives are not always drawn. ± gives the standard deviation of the averaged measurements.
Test system: E. coli TESEC Mtb DapB
Assay: growth (OD600 after 10 h); higher = more growth (less inhibition)
Details: arabinose induction (level): High; compound 0.1 mM; raw OD600 reference: median of DMSO wells […], cell-free background 0.041
Protocol: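 TESEC E. coli strains in which the native enzyme is deleted and replaced by arabinose-inducible Mtb Asd, DapB, CysH or TrpD, each grown in its selective medium. Strains were screened against the Prestwick library at 0.1 mM and 1% DMSO in 384-well format at low and high arabinose induction. Growth is read as OD600 after 10 h in triplicate.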

| SMILES | growth |
| --- | --- |
| CCN(CC)CCNc1ccc(CO)c2sc3ccccc3c(=O)c12 [Hycanthone] | 0.21 ± 0.027 |
| CN(C)CCOC(=O)COc1ccc(Cl)cc1 [Meclofenoxate hydrochloride] | 0.199 ± 0.014 |
| Cc1ncc(CO)c(CO)c1O [Pyridoxine hydrochloride] | 0.215 ± 0.011 |
| Cn1c(NCCN(CCO)CCCc2ccc([N+](=O)[O-])cc2)cc(=O)n(C)c1=O [Nifekalant] | 0.2 ± 0.033 |
| CC(=O)O[C@]1(C(C)=O)CC[C@H]2[C@@H]3C=C(Cl)C4=CC(=O)CC[C@]4(C)[C@H]3CC[C@@]21C [Chlormadinone acetate] | 0.0988 ± 0.0082 |
| Cn1c(=O)c2c(ncn2C)n(C)c1=O [Caffeine] | 0.192 ± 0.01 |
| CCN(CC)CCOC(=O)C(c1ccccc1)C1CCCCC1 (stereo not given) [Drofenine hydrochloride] | 0.156 ± 0.0038 |
| C[C@]12CC[C@@H]3c4ccc(O)cc4CC[C@H]3[C@@H]1CCC2=O [Estrone] | 0.208 ± 0.026 |
| CC(C)c1ccc2oc3nc(N)c(C(=O)O)cc3c(=O)c2c1 [Amlexanox] | 0.197 ± 0.0066 |
| O=C(O)[C@H]1/C(=C/CO)O[C@@H]2CC(=O)N21 [Clavulanate potassium salt] | 0.182 ± 0.0081 |
| COc1ccc(C(=O)c2ccccc2)c(O)c1 [Oxybenzone] | 0.186 ± 0.015 |
| NC[C@@H]1O[C@@H](O[C@H]2[C@H](O)[C@@H](O[C@H]3O[C@H](CO)[C@@H](O)[C@H](N)[C@H]3O)[C@H](N)C[C@@H]2N)[C@@H](O)[C@H](O)[C@H]1O [Kanamycin A sulfate] | 0.202 ± 0.0057 |
| CC(CN(C)C)C(C)(O)Cc1ccc(Cl)cc1 (stereo not given) [Clobutinol hydrochloride] | 0.187 ± 0.0091 |
| Cc1[nH]c(=O)c(C#N)cc1-c1ccncc1 [Milrinone] | 0.212 ± 0.0044 |
| C1CCC(C(CC2CCCCN2)C2CCCCC2)CC1 (stereo not given) [Perhexiline maleate] | 0.0462 ± 0.0004 |
| O=C(O)CCC(=O)c1ccc(-c2ccccc2)cc1 [Fenbufen] | 0.165 ± 0.0041 |
| O=C(CCCN1CCC(O)(c2ccc(Br)cc2)CC1)c1ccc(F)cc1 [Bromperidol] | 0.177 ± 0.014 |
| CC(C)(C)CC(C)(C)c1ccc(OCOCCOCCO)c(Cc2cc(C(C)(C)CC(C)(C)C)cc(Cc3cc(C(C)(C)CC(C)(C)C)ccc3OCOCCOCCO)c2OCOCCOCCO)c1 [Tyloxapol] | 0.217 ± 0.018 |
| Cc1nccn1CC1CCc2c(c3ccccc3n2C)C1=O (stereo not given) [Ondansetron Hydrochloride] | 0.229 ± 0.013 |
| O=C1CCC(N2C(=O)c3ccccc3C2=O)C(=O)N1 (stereo not given) [Thalidomide] | 0.189 ± 0.016 |

Same assay, conditions: arabinose induction (level): Low; compound 0.1 mM; raw OD600 reference: median of DMSO wells 0.227, cell-free background 0.041

| SMILES | growth |
| --- | --- |
| CCN(CC)CCNc1ccc(CO)c2sc3ccccc3c(=O)c12 [Hycanthone] | 0.163 ± 0.01 |
| CN(C)CCOC(=O)COc1ccc(Cl)cc1 [Meclofenoxate hydrochloride] | 0.204 ± 0.019 |
| Cc1ncc(CO)c(CO)c1O [Pyridoxine hydrochloride] | 0.239 ± 0.04 |
| Cn1c(NCCN(CCO)CCCc2ccc([N+](=O)[O-])cc2)cc(=O)n(C)c1=O [Nifekalant] | 0.258 ± 0.013 |
| CC(=O)O[C@]1(C(C)=O)CC[C@H]2[C@@H]3C=C(Cl)C4=CC(=O)CC[C@]4(C)[C@H]3CC[C@@]21C [Chlormadinone acetate] | 0.109 ± 0.029 |
| Cn1c(=O)c2c(ncn2C)n(C)c1=O [Caffeine] | 0.228 ± 0.044 |
| CCN(CC)CCOC(=O)C(c1ccccc1)C1CCCCC1 (stereo not given) [Drofenine hydrochloride] | 0.179 ± 0.014 |
| C[C@]12CC[C@@H]3c4ccc(O)cc4CC[C@H]3[C@@H]1CCC2=O [Estrone] | 0.201 ± 0.022 |
| CC(C)c1ccc2oc3nc(N)c(C(=O)O)cc3c(=O)c2c1 [Amlexanox] | 0.206 ± 0.036 |
| O=C(O)[C@H]1/C(=C/CO)O[C@@H]2CC(=O)N21 [Clavulanate potassium salt] | 0.164 ± 0.012 |
| COc1ccc(C(=O)c2ccccc2)c(O)c1 [Oxybenzone] | 0.257 ± 0.0051 |
| NC[C@@H]1O[C@@H](O[C@H]2[C@H](O)[C@@H](O[C@H]3O[C@H](CO)[C@@H](O)[C@H](N)[C@H]3O)[C@H](N)C[C@@H]2N)[C@@H](O)[C@H](O)[C@H]1O [Kanamycin A sulfate] | 0.28 ± 0.056 |
| CC(CN(C)C)C(C)(O)Cc1ccc(Cl)cc1 (stereo not given) [Clobutinol hydrochloride] | 0.222 ± 0.026 |
| Cc1[nH]c(=O)c(C#N)cc1-c1ccncc1 [Milrinone] | 0.236 ± 0.014 |
| C1CCC(C(CC2CCCCN2)C2CCCCC2)CC1 (stereo not given) [Perhexiline maleate] | 0.0474 ± 0.002 |
| O=C(O)CCC(=O)c1ccc(-c2ccccc2)cc1 [Fenbufen] | 0.203 ± 0.047 |
| O=C(CCCN1CCC(O)(c2ccc(Br)cc2)CC1)c1ccc(F)cc1 [Bromperidol] | 0.215 ± 0.044 |
| CC(C)(C)CC(C)(C)c1ccc(OCOCCOCCO)c(Cc2cc(C(C)(C)CC(C)(C)C)cc(Cc3cc(C(C)(C)CC(C)(C)C)ccc3OCOCCOCCO)c2OCOCCOCCO)c1 [Tyloxapol] | 0.261 ± 0.033 |
| Cc1nccn1CC1CCc2c(c3ccccc3n2C)C1=O (stereo not given) [Ondansetron Hydrochloride] | 0.183 ± 0.004 |
| O=C1CCC(N2C(=O)c3ccccc3C2=O)C(=O)N1 (stereo not given) [Thalidomide] | 0.24 ± 0.052 |

From the supplement of paper PMC9262897, “Low-cost anti-mycobacterial drug discovery using engineered E. coli” (Nature Communications, 2022)
